The whole screen tested about 360,000 compounds, of which about 130 (0.036%) were called active. The sample as a whole holds a higher share of actives than the screen did. Values without a mark were called inactive. Cut-off read from the data, not from the text of the source: active = potentiation above about 30%; inactive = the rest.
Each compound was assayed against D(1A) dopamine receptor (Homo sapiens) (UniProt P21728) (assay: Potentiators of Human D1 Dopamine Receptor: qHTS). Conditions: HEK293 TREx D1 cells, calcium flux, dopamine EC20 potentiation; at 10 µM; hits give high values.
Excerpt: Dopamine receptors (DARs) are involved in the etiology and/or therapy of a number of neuropsychiatric and endocrine disorders. For instance, all receptor-based antiparkinsonian drugs work via stimulating the D1 DAR subtype whereas all FDA-approved antipsychotic agents are antagonists of this receptor. […] There are three different types of allosteric modulators that we are seeking, two of which will stimulate or augment receptor signaling, allosteric agonists and potentiators, while the third, allosteric antagonists, will attenuate receptor signaling. The present primary screening assay measures compound potentiation of an EC20 dopamine response by tracking calcium flux in a […], inducible Hek293 Trex D1 cell line.
NIH Chemical Genomics Center [NCGC]
NIH Molecular Libraries Probe Centers Network [MLPCN]
Assay Submitter (PI): David Sibley
Freshly passaged cells are plated in 1536 well black, clear bottom plates at a density of 4000 cells/well in 3 ul of complete media containing 1x tetracycline inducer. After an overnight incubation at 30 C in 5% CO2, cells are loaded with 2 ul of the no wash Calcium Assay Kit (ABD Bioquest) and incubated at room temperature for 30 to 90 minutes. A 10 cycle (1 second/cycle) baseline measurement is taken and then the FDSS online 1536 pintool delivers 23 nl of compound library (as well as dopamine controls) to the plate. The plate is measured for kinetically at 1 cycle/sec for 180 seconds and is considered to be the agonist portion of the assay (eg, compounds which activate a positive calcium response during this portion are flagged as potential agonists). Following the 180 second read, 1 ul of an EC20 of dopamine is delivered by an onboard pipette head. Measurements are taken kinetically for an additional 180 seconds.
Note: 0% is about no effect.

Chain of D(1A) dopamine receptor (Homo sapiens) (P21728 whole entry, looked up): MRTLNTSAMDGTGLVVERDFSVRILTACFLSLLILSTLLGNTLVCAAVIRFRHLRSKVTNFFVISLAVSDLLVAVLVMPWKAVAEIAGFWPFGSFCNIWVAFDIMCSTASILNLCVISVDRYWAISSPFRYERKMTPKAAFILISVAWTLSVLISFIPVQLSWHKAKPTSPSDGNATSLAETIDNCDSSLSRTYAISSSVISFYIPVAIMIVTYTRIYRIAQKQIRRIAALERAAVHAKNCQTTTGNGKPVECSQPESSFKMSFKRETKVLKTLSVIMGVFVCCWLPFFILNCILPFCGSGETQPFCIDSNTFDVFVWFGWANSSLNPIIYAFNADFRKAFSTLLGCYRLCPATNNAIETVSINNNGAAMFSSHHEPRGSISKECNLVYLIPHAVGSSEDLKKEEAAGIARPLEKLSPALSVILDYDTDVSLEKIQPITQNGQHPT

Structure (SMILES) | potentiation
O=S(=O)(c1ccc2nc(NCc3ccccc3Cl)ccc2c1)N1CCCCC1 | -5.55%
COc1cc(OC)cc(C(=O)N[C@H](C(=O)OCC(=O)NC(C)c2ccccc2)C(C)C)c1 (some centres undefined) | 36.6% (active)
Cc1ccc(-c2cc(N)n(Cc3cccc(Cl)c3)n2)cc1 | -4.4%
Nn1c(SCC(=O)NC2CCCC2)nnc1-c1ccccc1F | -7.1%
O=S(=O)(c1ccccc1)c1nc(-c2ccc(Cl)cc2Cl)oc1N1CCCCC1 | -2.95%
Cc1cccc(C)c1-n1ncc(C(=O)NCCCN2CCCCC2)c1C1CCN(C(=O)OC(C)(C)C)CC1 | 31.8% (active)
CCOc1ccc(C2C(C#N)=C(N)N(N(C)C)C3=C2C(=O)CCC3)cc1 (centres undefined) | -0.15%
Cc1onc(-c2ccc(F)cc2F)c1C(=O)Nc1cccc(C(F)(F)F)c1 | 0.65%
COC(=O)c1ccc(C2C(C(=O)Nc3ccccc3)=C(C)Nc3nc4ccccc4n32)cc1 (centres undefined) | -1.75%
COc1cc2c(cc1OC)C(c1cccc([N+](=O)[O-])c1)=NCC2 | -1.3%
NS(=O)(=O)c1ccc(-c2ccc(/C=C3\SC(=O)NC3=O)o2)cc1 | 0.85%
Cc1ccc(OCC(=O)Nc2ccccc2C(=O)NC2CC2)cc1 | -0.15%
O=S(=O)(c1ccc2c(c1)OCCO2)N1CCN(S(=O)(=O)c2cc(F)ccc2F)CC1 | -0.7%
COc1ccc(OCCCn2c(C3CC(=O)N(c4ccc(F)cc4)C3)nc3ccccc32)cc1 (centres undefined) | -2%
CCOC(=O)c1cccc(NC(=O)c2cc(CN3CCCC3)on2)c1 | -7.25%
Cn1nnnc1SCCCNCc1cccc(OCc2ccc(Cl)cc2)c1 | 0.9%
Cc1ccc(S(=O)(=O)N2CCc3cc(C(=O)Nc4ccc(Cl)cc4C)ccc32)cc1 | -2.8%
CCc1ccc(CN(Cc2ccco2)C(=O)c2ccccc2Cl)cc1 | -2.55%
COc1ccc(-c2nc(Cn3c(=O)cc(C)c4c(C)nn(-c5ccccc5)c43)c(C)o2)c(OC)c1 | -4.4%
CC(C)c1ccc(NC(=O)Cn2nnc(C(=O)NCCc3ccccc3)c2N)cc1 | -1.7%
O=C(Cn1cc(SCc2cccc(Cl)c2)c2ccccc21)N1CCCCC1 | -2.05%
O=c1c(NCc2cccs2)nccn1-c1ccccc1 | 0.1%
Cc1c(CCNC(=O)c2ccc(C(F)(F)F)cc2)sc2nc(-c3ccc(F)cc3)nn12 | -2.3%
COc1cc(CN(CC2CCCO2)C(=O)c2ccccc2F)cc(OC)c1OC (centres undefined) | 5%
Cc1ccc(C2CCN(C(=O)c3cnn(-c4ccccc4Cl)c3C3CCN(C(=O)OC(C)(C)C)CC3)C2)cc1 (centres undefined) | 2%
CC(=O)c1ccc(NC(=O)CSc2nnc(NC(=O)Nc3ccccc3)s2)cc1 | 4.75%
CCOc1ccccc1C(=O)NC1(C(F)(F)F)NC(=O)N(CCc2ccc(OC)c(OC)c2)C1=O (centres undefined) | -3.95%

Structure (SMILES) | potentiation
CCOc1ccc(N(Cc2ccccc2)C(=O)c2nc(S(C)(=O)=O)ncc2Cl)cc1 | -0.05%
Cc1nc2ccn(Cc3cccs3)c(=O)c2cc1C(=O)NCc1ccc(Cl)cc1 | -6.65%
O=C(NCCc1ccccc1)c1ccc2c(c1)N(Cc1ccc(F)cc1)C(=O)c1ccccc1S2(=O)=O | 2.25%
Cc1c(-c2nc(-c3ccc4c(c3)OCO4)no2)nnn1-c1ccc(Br)cc1F | -2.8%
Cc1ccc(NC(=O)c2ccc(CN3CC(=O)N4CCCCC4C3=O)cc2)c(Cl)c1 (centres undefined) | 1.5%
Cc1cc(NS(=O)(=O)c2ccc3oc(=O)c4ncn(C)c4c3c2)ccc1Br | -5.95%
Cc1noc(C)c1-c1ccc2ncnc(NCc3ccc(F)c(F)c3)c2c1 | -4.15%
CCOc1ccc(-c2cc3nc(C4CCN(C(=O)OC(C)(C)C)CC4)c(C(=O)Nc4ccc(C(=O)OC)cc4)cn3n2)cc1 | -0.6%
COc1ccc(Cl)cc1NC(=O)CCn1c(=O)c2cccn2c2ccccc21 | -4.3%
Brc1ccc2c(c1)NC(c1cccnc1)=NC(c1ccccc1)=N2 | 35.8% (active)
Cc1ccc2ccc3c(c2n1)NS(=O)(=O)c1ccccc1-3 | 1.45%
CCc1cc2c(cc3c(=O)n(CC(=O)N4CCN(c5cc(Cl)ccc5C)CC4)ncn32)s1 | -2.7%
CC(C)S(=O)(=O)c1oc(-c2ccc(F)cc2)nc1S(=O)(=O)c1ccc(F)cc1 | 3.35%
CCN1C(=O)c2ccccc2S(=O)c2ccc(C(=O)NCc3ccc(F)cc3)cc21 (centres undefined) | 3%
O=C(CSc1nc2nccnc2c(=O)n1CCc1c[nH]c2ccccc12)Nc1ccccc1F | -3.65%
O=C(c1ccc2c(c1)N(Cc1ccc(Cl)cc1)C(=O)c1ccccc1S2(=O)=O)N1CCCCC1 | -1.9%
COc1ccccc1CNCc1ccc(C(=O)O)s1 | -0.25%
Brc1ccc(C2CC(c3ccccc3)=Nc3ccccc3N2)cc1 (centres undefined) | -5.6%
Cc1ccc(CCNC(=O)Cn2c(-c3cccs3)cc3cc(F)ccc32)cc1 | -3.65%
CCOc1ccc(N2CC(C)Cn3c2nc2c3c(=O)n(Cc3c(F)cccc3Cl)c(=O)n2C)cc1 (centres undefined) | 1.1%
CCOc1ccc(S(=O)(=O)c2cn(Cc3ccc(OC)cc3)c3ccc(F)cc3c2=O)cc1 | -1.95%
CC(C)c1ccc(C2CC(=O)N3CN(C4CCCCC4)CSC3=C2C#N)cc1 (centres undefined) | 9.05%
CCOc1cccc(CNC(=O)c2ccc(N3CCCC3)c(NC(=O)Nc3ccccc3CC)c2)c1 | -0.4%
Cc1ccc(-c2nc(SCc3ccc(Br)cc3)n3[nH]c(=O)cc3n2)cc1 | -0.15%
O=C(CCCn1c(=O)c2cccn2c2cccnc21)NCc1ccc(F)cc1 | -4.5%
CN(C)c1ccc(C(=O)NCC(=O)OC(C(=O)Nc2cc(C(F)(F)F)ccc2Cl)c2ccccc2)cc1 (centres undefined) | -1.25%
O=C(NCC12CC3CC(CC(C3)C1)C2)c1cc2nc(-c3ccccc3)cc(C(F)(F)F)n2n1 | 0.55%
